According to PubChem BioAssay (NCATS):
Results filed as inconclusive are left out. The source made the active and inactive calls. Calls follow the shape of the dose curve; as a rule, active = well fitted curve in the direction sought with a large enough effect; inconclusive = small, poorly fitted or top-dose-only effect, or another doubt; inactive = no such curve, though single readings can be large; an effect the other way counts as inactive or inconclusive.

Key:
[1] = Quantitative High-Throughput drug screen in 47 multiple myeloma cell lines against the NCATS MIPE library collection: KMS12PE_JCRB cell viability assay (AID 1918972); also: nearly all actives have a fitted effect of over 30% in size
Outline: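 Steps: seed 500 cells per well; pin-transfer MIPE 4.0 library; incubate 48 h at 37C, 5% CO2, humidified; add CellTiter-Glo, 5 min room temperature; read luminescence.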

[2] = Quantitative High-Throughput drug screen in 47 multiple myeloma cell lines against the NCATS MIPE library collection: KMS26_JCRB cell viability assay (AID 1918975); also: nearly all actives have a fitted effect of over 45% in size
Outline: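 Luminescent ATP measurement with CellTiter-Glo gives viability, scaled between DMSO-only wells (100%) and media-only wells (0%). Cells, 500 per well, faced library compounds for 48 hours at 37C.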

[3] = Quantitative High-Throughput drug screen in 47 multiple myeloma cell lines against the NCATS MIPE library collection: MMM1_PLB cell viability assay (AID 1918976); also: nearly all actives have a fitted effect of over 35% in size
Outline: (§1)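 Inhibition of viability over 48 h was scored by ATP content (CellTiter-Glo) in 500-cell wells. Zero and full viability were defined by media-only and DMSO-only wells.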

[4] = Quantitative High-Throughput drug screen in 47 multiple myeloma cell lines against the NCATS MIPE library collection: NCIH929_DSMZ cell viability assay (AID 1918978); also: nearly all actives have a fitted effect of over 35% in size
Outline: as §1

[5] = Quantitative High-Throughput drug screen in 47 multiple myeloma cell lines against the NCATS MIPE library collection: MM1R_ATCC cell viability assay (AID 1918981); also: nearly all actives have a fitted effect of over 35% in size
Outline: as §1

[6] = Quantitative High-Throughput drug screen in 47 multiple myeloma cell lines against the NCATS MIPE library collection: MOLP8_DSMZ cell viability assay (AID 1918977); also: nearly all actives have a fitted effect of over 45% in size
Outline: as §1

[7] = Quantitative High-Throughput drug screen in 47 multiple myeloma cell lines against the NCATS MIPE library collection: OCIMY1_PLB cell viability assay (AID 1918979); also: nearly all actives have a fitted effect of over 35% in size
Outline: as §1

[8] = Quantitative High-Throughput drug screen in 47 multiple myeloma cell lines against the NCATS MIPE library collection: MM1S_ATCC cell viability assay (AID 1918980); also: nearly all actives have a fitted effect of over 45% in size
Outline: as §1

[9] = Quantitative High-Throughput drug screen in 47 multiple myeloma cell lines against the NCATS MIPE library collection: KMS21BM_JCRB cell viability assay (AID 1918974); conditions: ATP luminescence, 48 h; viability: at 45.8 µM (top of the series) unless noted
Outline: (§2)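 qHTS of the MIPE 4.0 collection: 500 myeloma cells/well, 48 h drug exposure at 37C in 5% CO2, then CellTiter-Glo for 5 min at room temperature before luminescence reading.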

[10] = Quantitative High-Throughput drug screen in 47 multiple myeloma cell lines against the NCATS MIPE library collection: KMS20_JCRB cell viability assay (AID 1918973); also: nearly all actives have a fitted effect of over 45% in size
Outline: as §2

Measured: Potency
Potency is read from the fitted curve at half-maximal effect.

C[C@H]1C[C@@H]2[C@@H]([C@@H](O)C[C@@]3(C)[C@H]2CC[C@]3(O)C(=O)CO)[C@@]2(C)C=CC(=O)C=C12
inactive: [1] | [2] | [3] | [4] | [5]

CCCNC(=O)Nc1ccc(Oc2ncnc3cc(OC)c(OC)cc23)cc1Cl
inactive: [1] | [6] | [4] | [7]
active: [3] 1.66 µM | [8] 20.9 µM

COc1cc(C)c(Sc2cnc(NC(=O)c3ccc(CNC(C)C(C)C)cc3)s2)cc1C(=O)N1CCN(C(C)=O)CC1 (stereo not drawn)
active: [3] 4.69 µM | [4] 2.96 µM | [8] 16.6 µM
inactive: [1]

C=C1C(=CC=C2CCCC3(C)[C@@H]([C@H](C)C=CC=CC(O)(CC)CC)CC[C@@H]23)C[C@@H](O)C[C@@H]1O (stereo partly drawn)
active: [1] 14.8 µM | [2] 23.5 µM | [5] 14.8 µM

O=C(C=Cc1cccnc1)NCCCCC1CCN(C(=O)c2ccccc2)CC1
active: [1] 0.0148 µM | [9] 0.0166 µM | [2] 0.0053 µM | [4] 0.0132 µM | [8] 0.0296 µM
inactive: [6]

C[C@@H]1COC(Nc2ccc3ncnc(Nc4ccc(OCc5nccs5)c(Cl)c4)c3c2)=N1
active: [1] 16.6 µM | [3] 23.5 µM | [4] 3.32 µM | [8] 4.18 µM

CC(=O)OCC(=O)[C@@]1(O)[C@H](C)C[C@H]2[C@@H]3C=C(C)C4=Cc5c(cnn5-c5ccccc5)C[C@]4(C)[C@@H]3[C@@H](O)C[C@@]21C
active: [1] 8.33 µM | [2] 10.5 µM | [3] 16.6 µM | [4] 8.33 µM | [7] 9.35 µM | [8] 0.0132 µM | [5] 9.35 µM

Nc1nccc(Oc2ccc(NC(=O)c3c[nH]cc(-c4ccc(F)cc4)c3=O)cc2F)c1Cl
inactive: [1]
active: [2] 33.2 µM | [3] 23.5 µM | [6] 20.9 µM | [4] 20.9 µM | [8] 1.18 µM | [5] 2.35 µM

Cn1c2cc(S(C)=O)sc2c2cnn(Cc3cccc(N)c3)c(=O)c21 (stereo not drawn)
active: [3] 3.32 µM
inactive: [1] | [2] | [4] | [7] | [5]

CC1(C)CCC(c2ccc(Cl)cc2)=C(CN2CCN(c3ccc(C(=O)NS(=O)(=O)c4ccc(N[C@H](CCN5CCOCC5)CSc5ccccc5)c(S(=O)(=O)C(F)(F)F)c4)cc3)CC2)C1
active: [1] 0.0105 µM | [3] 0.0935 µM | [4] 13.2 µM | [8] 0.332 µM | [5] 0.187 µM

CN(C)CCCN=c1c2ccccc2n(C)c2[nH]c(=O)n(C)c(=O)c12
active: [1] 5.9 µM | [2] 26.4 µM | [3] 16.6 µM | [6] 6.62 µM | [4] 11.8 µM | [8] 3.72 µM | [5] 18.7 µM

O=c1[nH]c(=O)n(C2CCCO2)cc1F (stereo not drawn)
inactive: [1] | [9] | [2] | [4] | [7]

CCC(=C(c1ccccc1)c1ccc(OCCN(C)C)cc1)c1ccccc1
inactive: [7]
active: [1] 13.2 µM | [9] 18.7 µM | [4] 20.9 µM | [8] 29.6 µM | [5] 23.5 µM

COc1ccc2c(c1)CC[C@@H](CN(C)CC(=O)O)[C@H]2c1ccccc1
active: [1] 1.05 µM | [9] 5.26 µM | [2] 1.87 µM | [3] 14.8 µM | [4] 5.26 µM | [8] 9.35 µM

O=C(Cc1ccc(-c2ccc(OCCN3CCOCC3)cc2)cn1)NCc1ccccc1
active: [1] 0.0148 µM | [2] 0.0833 µM | [3] 14.8 µM | [6] 0.0833 µM | [4] 0.0935 µM | [8] 0.132 µM | [5] 0.187 µM

O=C(O)CCCc1c[nH]c2ccccc12
inactive: [1] | [2] | [6] | [4] | [7] | [5]

COc1ccc(C=Cc2cc(OC)c(OC)c(OC)c2)cc1O
inactive: [1] | [9] | [3] | [4] | [7]

CNC(=O)CN1CCC(Oc2cc3c(Nc4cccc(Cl)c4F)ncnc3cc2OC)CC1
active: [1] 0.0105 µM | [10] 0.0418 µM | [4] 0.059 µM | [8] 0.0105 µM

CC(C)c1noc(N2CCC(COc3ccc(-c4ccc(S(C)(=O)=O)cc4)nc3)CC2)n1
inactive: [8]
active: [1] 0.418 µM | [6] 0.418 µM

CC(=O)OCCN1C(=O)c2c(C)nc3ccc(S(=O)(=O)N4CCOCC4)cc3c2C1=O
inactive: [1] | [6] | [4] | [5]

CNC(=O)c1c(F)cccc1Nc1nc(Nc2cc3c(cc2OC)CCN3C(=O)CN(C)C)nc2[nH]ccc12
active: [10] 0.118 µM | [2] 0.264 µM | [3] 0.0469 µM | [6] 7.43 µM | [4] 0.0833 µM | [7] 0.372 µM | [5] 0.0935 µM
